C diff HTS – inhibitors of Clostridium difficile growth. Clostridium difficile clinical isolate growth, OD600, 24 h; hits give low values. growth activity, negative = inhibition, % at 16 µg/mL (by protocol). 86,000 tested, 0.25% active;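 active means mean growth activity at or below -80% and every replicate also at or below -80%; inconclusive means mean at or below -80% but some replicate above -80%; inactive means mean growth activity above -80%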;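 further: 0% = DMSO wells and -100% = levofloxacin 16 µg/mL wells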
T cruzi growth-1 – T. cruzi proliferation inhibition. 77,000 tested, 5.9% active. inhibition, % at 8.34 µM. AID 624255. T. cruzi beta-gal in NIH3T3, GalScreen luminescence, 90 h;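 active means mean inhibition above about 93%, with at least 55% of replicates each passing it, limit read from the data, passing the limit was not always enough; inconclusive means only one of those two conditions holds; inactive means neither condition holds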
T cruzi growth-2 – Trypanosoma cruzi proliferation inhibition; shares compounds with T cruzi growth-1; T. cruzi beta-gal in NIH3T3, GalScreen luminescence, 90 h; inhibition, % at 8.35 µM; 5,600 tested, 72% active; AID 651739;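 active means mean replicate inhibition above about 95% and at least 55% of replicates individually reaching it, limit read from the data; inconclusive means only one of the two criteria is met; inactive means neither criterion is met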
T cruzi growth-3 – inhibitors of T. cruzi proliferation | shares compounds with T cruzi growth-1 | T. cruzi beta-gal in NIH3T3, GalScreen luminescence, 90 h | inhibition, % at 2.09 µM | 5,600 tested, 21% active;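 active means mean inhibition above about 95%, with at least 55% of replicates also reaching it, limit read from the data; inconclusive means meets just one of the two conditions; inactive means meets neither condition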;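 further: plate controls were neutral control median for no effect and positive control median for full effect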
NIH3T3 tox – cytotoxicity in mouse NIH/3T3 fibroblasts. shares compounds with T cruzi growth-1. NIH/3T3 viability, CellTiter-Glo ATP luminescence, 90 h. cytotoxicity (signal decrease), % at 8.35 µM. 5,600 tested, 14% active;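 active means mean signal decrease across replicates above about 35% based on untreated-well scatter, with enough replicates individually passing, limit read from the data; inconclusive means no rule stated though some were filed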;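 further: 0% = median of neutral control wells and 100% = median of positive control wells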
3T3 cytotox 2 – kills mouse NIH/3T3 fibroblasts; shares compounds with T cruzi growth-1; NIH/3T3 viability, CellTiter-Glo ATP luminescence, 90 h; inhibition, % at 24.9 µM; 5,600 tested, 56% active;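 active means mean loss of cell viability signal at or above a set limit, and enough replicates individually reaching it; inconclusive means meets only the mean limit or only the replicate share; inactive means meets neither condition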;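 further: 0% = median of neutral control wells and 100% = median of positive control wells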
An asterisk follows results filed as active; ? = inconclusive; / = no result given. Only a selection was taken, and hits are over-represented in it overall.

SMILES | C diff HTS | T cruzi growth-1 | T cruzi growth-2 | T cruzi growth-3 | NIH3T3 tox | 3T3 cytotox 2
CCCNC(=O)[C@H]1[C@H](CO)[C@H]2Cn3c(ccc(-c4cccc(F)c4)c3=O)[C@@H]1N2C(=O)c1ccccn1 | -0.8 | 63.7 | / | / | / | /
C[C@@H]1CN([C@@H](C)CO)C(=O)Cc2cc(NS(=O)(=O)c3cccs3)ccc2O[C@H]1CN(C)Cc1ccc(Oc2ccccc2)cc1 | 36.3 | 22.8 | / | / | / | /
CC(C)(O)C#Cc1ccc([C@@H]2[C@H](CO)N3CCCCN(C(=O)c4ccc(F)cc4)C[C@@H]23)cc1 | -1.1 | 18.6 | / | / | / | /
C[C@H](CO)N1C[C@H](C)[C@@H](CN(C)Cc2ccncc2)Oc2c(NC(=O)c3ccncc3)cccc2C1=O | -7.2 | 44.4 | / | / | / | /
CCCC(=O)N1CC2(CCN(CC3CCCC3)CC2)c2c([nH]c3cc(OC)ccc23)[C@H]1CO | -1.5 | / | / | / | / | /
Cc1ccc(S(=O)(=O)N[C@@H]2CC[C@@H](CCNC(=O)Cc3ccccn3)O[C@H]2CO)cc1 | -1.9 | ? | 26.3 | 17.5 | -2.9 | -20.6
C[C@@H]1CCCCO[C@H](CN(C)C(=O)Nc2ccccc2)[C@H](C)CN([C@H](C)CO)C(=O)c2cc(NC(=O)NC3CCCCC3)ccc2O1 | / | 46.9 | / | / | / | /
C[C@@H]1CCCCO[C@@H](CN(C)Cc2ccccc2)[C@H](C)CN([C@@H](C)CO)C(=O)c2cc(NC(=O)Nc3cccc4ccccc34)ccc2O1 | 26.4 | 107.2* | 102.9* | 104.0* | 6.5 | 106.3*
C[C@@H]1CCCCO[C@@H](CN(C)Cc2ccc3c(c2)OCO3)[C@H](C)CN([C@@H](C)CO)C(=O)c2cc(NC(=O)Nc3ccc(F)cc3)ccc2O1 | 11.7 | 109.8* | 98.2* | 60.2 | 30.9 | 92.4*
COc1ccc(NC(=O)Nc2ccc3c(c2)C(=O)N([C@H](C)CO)C[C@@H](C)[C@@H](CN(C)Cc2ccc4c(c2)OCO4)OCCCC[C@H](C)O3)cc1 | 11.5 | 92.2 | / | / | / | /
CCc1cnc(N2[C@H](C#N)[C@H](c3ccccc3)[C@@H]2CO)s1 | 1.1 | -5.8 | / | / | / | /
C[C@@H]1CN([C@H](C)CO)S(=O)(=O)c2ccc(/C=C/c3ccccc3)cc2O[C@@H]1CN(C)C(=O)Nc1cc(F)ccc1F | 0.9 | / | / | / | / | /
C[C@H](CO)N1C[C@H](C)[C@H](CN(C)S(C)(=O)=O)Oc2cc(C3=CCCC3)ccc2S1(=O)=O | / | 37.3 | / | / | / | /
Cc1cccc(S(=O)(=O)N2CC[C@@H]3[C@H](CO)Nc4ccc(-c5ccccc5F)cc4[C@@H]32)c1 | 4.3 | -8.0 | / | / | / | /
C[C@H](CO)N1C[C@H](C)[C@H](CN(C)C(=O)C2CCCCC2)OCCCC[C@H](C)Oc2ccc(N(C)C)cc2C1=O | -5.2 | 99.9* | 53.2 | 19.6 | 5.5 | -18.7
N#C[C@H]1[C@@H](c2ccc(C#Cc3ccc(F)cc3)cc2)[C@H](CO)N1C(=O)C1CC1 | -15.3 | 93.4 | / | / | / | /
Cc1ccc(S(=O)(=O)N(C)C[C@H]2Oc3ccc(NS(=O)(=O)c4ccc(Cl)cc4)cc3C(=O)N([C@H](C)CO)C[C@H]2C)cc1 | -2.9 | 99.8* | 96.4* | 13.3 | 27.7 | 36.0*
O=C(Nc1ccc(F)cc1)N1CCCCN2[C@H](CO)[C@H](c3ccc(-c4ccccc4F)cc3)[C@@H]2C1 | -4.1 | 114.8* | 108.3* | 63.7 | 3.5 | 51.9*
C[C@H]1CCCCO[C@H](CN(C)S(=O)(=O)c2ccc(Cl)cc2)[C@@H](C)CN([C@@H](C)CO)C(=O)c2cc(NC(=O)NC3CCCCC3)ccc2O1 | 2.0 | 87.3 | / | / | / | /
C[C@H](CO)N1C[C@H](C)[C@H](CN(C)S(=O)(=O)c2ccc(F)cc2)Oc2ccc(NS(=O)(=O)c3ccc(Cl)cc3)cc2C1=O | 0.6 | 39.9 | / | / | / | /
O=C(c1cccc(F)c1)N1CC(=O)N2[C@H](CO)[C@H](c3ccc(/C=C/c4ccccc4)cc3)[C@@H]2C1 | 50.7 | / | / | / | / | /
N#C[C@H]1[C@@H](c2ccc(C#Cc3ccc(F)cc3)cc2)[C@H](CO)N1C(=O)C1CCC1 | -28.5 | 93.0 | / | / | / | /
CCCNC(=O)N(C)C[C@@H]1Oc2ncc(/C=C/c3ccccc3)cc2C(=O)N([C@@H](C)CO)C[C@H]1C | 9.7 | 103.4* | 98.5* | 35.9 | -3.8 | 3.6
C[C@@H]1CCCCO[C@H](CN(C)Cc2ccccc2)[C@@H](C)CN([C@H](C)CO)C(=O)c2cc(NC(=O)Nc3ccc4c(c3)OCO4)ccc2O1 | 3.2 | 88.7 | / | / | / | /
CCCC#Cc1ccc2c(c1)O[C@H](CN(C)C(C)=O)[C@@H](C)CN([C@H](C)CO)S2(=O)=O | 5.1 | 49.4 | / | / | / | /

Compound activity deposited in PubChem BioAssay by Broad Institute.
